JMJD2A Tudor: blocks the human JMJD2A Tudor domain | hit rate 4.4% among 390,000 | AlphaScreen JMJD2A-Tudor / H3K4me3 peptide binding | Potency, µM (top dose mostly 114 µM), for inactives: top-dose activity change, negative = inhibition, actives largely listed as inhibitors | AID 504339 | O75164; also: potency is read from the fitted curve at half-maximal effect; % is scaled to controls: 0 for no effect and ±100 for the full control effect; nearly all actives have a fitted effect of over 50% in size
BAZ2B inh: inhibitors of human BAZ2B bromodomain; AlphaScreen BAZ2B-H3K14Ac peptide displacement; Potency, µM (titrated, usually from 114 µM), without a hit: at the highest dose activity change, negative = inhibition, most hits filed as inhibitors; hit rate 4.4% among 360,000; AID 504333; also: potency is read from the fitted curve at half-maximal effect; % is scaled to controls: 0 for no effect and ±100 for the full control effect; nearly all actives have a fitted effect of over 60% in size
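Complex of BAZ2B and biotin-H3K14Ac (50 nM apiece) forms over 30 min at RT, then faces library compounds up to 110 uM for another 30 min; AlphaScreen beads added, 20 min dark incubation, luminescence read.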
PI5P4Ka inh: PI5P4K alpha (human) kinase inhibition; P48426; PI5P4Kalpha enzyme, ADP-Glo luminescence, 60 min; stronger effect = lower value; max response, %; hit rate 1.2% among 330,000; AID 652105; active = max response of -50% or lower; inconclusive = between -30% and -50%; inactive = -30% or higher; also: value at the top dose of about 77 µM; % is scaled to controls: 0 for no effect and ±100 for the full control effect
Target sequence (P48426 whole entry, looked up): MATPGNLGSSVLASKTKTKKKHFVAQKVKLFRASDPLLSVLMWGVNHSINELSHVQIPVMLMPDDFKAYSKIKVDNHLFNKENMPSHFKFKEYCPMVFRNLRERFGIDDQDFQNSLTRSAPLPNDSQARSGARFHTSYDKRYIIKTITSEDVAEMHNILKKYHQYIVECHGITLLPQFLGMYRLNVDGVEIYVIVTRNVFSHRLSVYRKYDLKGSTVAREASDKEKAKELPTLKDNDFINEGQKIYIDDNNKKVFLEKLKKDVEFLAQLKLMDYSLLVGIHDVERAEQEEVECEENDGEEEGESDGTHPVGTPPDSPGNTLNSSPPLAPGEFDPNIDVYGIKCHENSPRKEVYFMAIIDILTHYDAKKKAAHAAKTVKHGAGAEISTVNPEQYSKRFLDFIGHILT
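Reactions run in 0.038 M HEPES pH 7.4, 0.28 mM EGTA, 0.1% CHAPS and 5% DMSO, with PI5P4Kalpha, substrate, compound and 5 microM ATP final, one hour at room temperature. Readout is ADP-Glo luminescence.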
G9a inh: G9a (human) methyltransferase inhibition. G9a H3K9 monomethylation, AlphaScreen, 2 h. Potency, µM (titrated, usually from 102 µM), for inactives: at the highest dose activity, negative = inhibition, hits mostly inhibitors. hit rate 8.8% among 350,000; also: potency is read from the fitted curve at half-maximal effect; % is scaled to controls: 0 for no effect and ±100 for the full control effect; nearly all actives have a fitted effect of over 75% in size
Target sequence (Q96KQ7 913-1193 limits assumed): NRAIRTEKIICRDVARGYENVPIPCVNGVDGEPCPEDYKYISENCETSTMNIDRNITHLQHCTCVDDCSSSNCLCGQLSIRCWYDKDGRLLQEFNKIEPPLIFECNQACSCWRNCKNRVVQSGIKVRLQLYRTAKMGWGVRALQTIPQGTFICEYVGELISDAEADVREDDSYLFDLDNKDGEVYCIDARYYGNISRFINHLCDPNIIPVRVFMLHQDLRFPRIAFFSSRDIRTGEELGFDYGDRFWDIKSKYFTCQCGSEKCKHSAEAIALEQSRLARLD
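G9a (20 nM) was preincubated 15 min with compound, then reacted 2 h at room temperature with 500 nM biotin-H3K9 peptide and 20 µM SAM. Monomethyl-H3K9 detected by AlphaScreen using anti-H3K9me1 antibody.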
HP1b chromo inh: inhibitors of HP1-beta chromodomain binding to methylated histone tails | AlphaScreen HP1-beta / biotin-H3K9me3 peptide binding | P83916 | AID 540317 | Potency, µM (doses to about 114 µM), for the others: top-dose activity change, negative = inhibition, actives largely listed as inhibitors | hit rate 0.56% among 390,000; also: potency is read from the fitted curve at half-maximal effect; nearly all actives have a fitted effect of over 70% in size
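Compound inhibition of the preformed complex between 50 nM HP1-beta and 50 nM biotinylated H3K9me3 peptide was read by AlphaScreen. Buffer was PBS pH 7.4 with 0.01% Tween-20. Incubations ran 30 min at room temperature, with 10 ug/mL donor/acceptor beads.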
PLK1 PBD inh: blocks phosphopeptide binding to human PLK1 polo-box domain; Potency, µM, for inactives: max response, negative = inhibition, most hits filed as inhibitors; hit rate 2.8% among 360,000; P53350; Plk1 PBD binding of FITC phosphopeptide, fluorescence polarization; also: potency is read from the fitted curve at half-maximal effect; series mostly up to about 57 µM; % is scaled to controls: 0 for no effect and ±100 for the full control effect; nearly all actives have a fitted effect of over 65% in size
Active calls of the source: *; u = inconclusive; x = no result given; ! = a repeat was not active; [ ] = remark or other dose. In the library only some 12% were active in any assay of this set; here they are far more common. Unless noted, calls follow the shape of the dose curve; as a rule, active = well fitted curve in the direction sought with a large enough effect; inconclusive = small, poorly fitted or top-dose-only effect, or another doubt; inactive = no such curve, though single readings can be large; an effect the other way counts as inactive or inconclusive.

SMILES	JMJD2A Tudor	BAZ2B inh	PI5P4Ka inh	G9a inh	HP1b chromo inh	PLK1 PBD inh
CC(C)=CCOc1c2occc2cc2ccc(=O)oc12	u	-2.9%	-3.7	-12.8%[2.33 µM]	20.6%	26.7µM*
CN1C(=O)CCS(=O)(=O)[C@@H]1c1ccc(Cl)cc1	x	x	x	4.6%[21.5 µM]	x	x
C#C[C@]1(O)CC[C@H]2[C@@H]3CCC4=CC(=O)CCC4=C3C=C[C@@]21CC	x	x	x	-34.5%[12.7 µM]	x	x
Cc1cccc(N2C(=O)/C(=C/c3ccc(N4CCN(C)CC4)o3)C(=O)NC2=S)c1C	u	-63.4%	-22.2	44.7µM*	-32.3%	75.3%
C[N+](C)(C)CC(=O)O	-30.9%	6.7%	0.8	39.8µM*!	15.4%	-7.7%
C[N+]1(C)CCCCC1COC(=O)C(O)(c1ccccc1)c1ccccc1 (stereo unspecified)	x	x	x	-15.8%[12.7 µM]	x	x
CCOC(=O)C1CCN(/C=C2\C(=O)NC(=S)N(CC)C2=O)CC1	-12.4%	-1.3%	-24.3	-6.6%	67.3%	0.9%
CCN(CC)C(=O)CN1CCN(c2ccccc2F)CC1	8.91µM*	u	x	31.6µM*	u	2.4%
CCC(C)C(=O)OC1C(O)C2C(CN3CC(C)CCC3[C@]2(C)O)C2C[C@]34O[C@@]5(O)C(OC(=O)C(C)(O)CC)CCC3(C)C5C(OC(C)=O)C(OC(C)=O)C4[C@@]21O (stereo partly specified)	x	x	x	0.5%[2.33 µM]	x	x
CCCCN1C(=O)/C(=C\c2ccco2)C(=O)N(CCc2ccccc2)C1=O	u	35.5µM*	-81.8*	31.6µM*	u	0.844µM*
COc1ccc(-n2c(O)c(/C=C3\C=Nc4ccc(Br)cc43)c(=O)[nH]c2=O)c(OC)c1	u	u	u	31.6µM*	5.3%	2.12µM*
O=C(COC(=O)Cc1ccccc1)Nc1cccnc1Cl	0.7%	-12.9%	-11.4	7.7%	34.1%	-6.9%
NCCc1c[nH]c2ccc(F)cc12	x	-11.0%	x	u	x	x
CN(CCOc1ccc(C=C2C(=O)NC(=O)NC2=O)cc1)c1ccccn1	u	-23.3%	u	44.7µM*	20.0%	2.99µM*
CC(C)c1ccc(OCC(=O)N2CCN(CCc3ccncc3)CC2)cc1	-10.6%	-27.0%	x	-3.8%[59 µM]	36.7%	x
Cc1ccc(C)c(NC(=O)c2cc[n+](C)cc2)c1	-26.9%	-24.5%	-3.8	31.6µM*	31.7%	-2.1%
Cc1cccc(-n2c(/C=C/c3ccccc3O)nc3ccccc3c2=O)c1	-11.4%	-0.7%	x	-1.9%[59 µM]	39.0%	x
CN1C(=O)C(O)N=C(c2ccccc2)c2cc(Cl)ccc21 (stereo unspecified)	x	x	x	21.7%[59 µM]	x	x
CC(C)C[C@H]1C(=O)N2CCCC2[C@]2(O)O[C@](NC(=O)[C@@H]3C=C4c5cccc6[nH]c(Br)c(c56)C[C@H]4N(C)C3)(C(C)C)C(=O)N12 (stereo partly specified)	x	x	x	22.4µM*	x	x
Cc1ccc(-c2nc(CN3C(=O)CN=C(c4ccccc4)c4ccccc43)c(C)o2)cc1	3.3%	4.0%	x	u	42.7%	x
CN(C)C(=S)SC(=S)N(C)C	x	x	x	2.51µM*	x	x
C[C@H](CO)N1C[C@H](C)[C@@H](CN(C)C(=O)Nc2ccccc2)Oc2c(NS(=O)(=O)c3ccc(F)cc3)cccc2C1=O	-5.7%	x	-1.0	x	48.4%	-14.6%
Oc1ccccc1/C=N/[n+]1ccccc1	-3.0%	-6.8%	-6.2	56.2µM*	-11.9%	1.5%
CC(C)c1ccc(N2C(=O)NC(=O)/C(=C/C=C/c3ccco3)C2=O)cc1	u	u	-66.3*	50.1µM*	-5.9%	0.67µM*
COc1ccc(-c2nc(CN3C(=O)CN=C(c4ccccc4)c4ccccc43)c(C)o2)cc1	-5.0%	1.7%	x	u	41.8%	x
SMILES	JMJD2A Tudor	BAZ2B inh	PI5P4Ka inh	G9a inh	HP1b chromo inh	PLK1 PBD inh
CCOC(=O)COc1ccc(/C=C2\C(=O)NC(=S)N(c3ccc(OC)cc3)C2=O)cc1OC	35.5µM*	u	-56.4*	u	11.0%	15µM*
CCOC(=O)C1CCN(/C=C2/C(=O)NC(=S)N(c3cccc(OC)c3)C2=O)CC1	-9.0%	-3.4%	-9.6	22.4µM*	35.5%	-12.9%
Cc1ccc(N2C(=O)NC(=O)/C(=C/C=C/c3ccco3)C2=O)cc1	-20.2%	-25.7%	-23.8	u	12.3%	u
O=C(CN1CCCCC1)c1cccc(Br)c1	-4.8%	-4.3%	-2.5	8.91µM*	44.6%	-3.6%
CCN(CC)C(=O)c1ccc(NC(=O)c2ccc(-c3nn(C)c(=O)c4ccccc34)cc2)cc1	u	u	4.8	2.8%[59 µM]	-1.2%	29.9µM*
O=C(Cc1ccccc1)Oc1coc(CSc2ncccn2)cc1=O	14.1µM*	x	-5.9	-7.1%	18.4%	-8.5%
COCc1cc(C)c(C#N)c(=S)[nH]1	7.94µM*	u	-23.6	x	u	26.7µM*
CC(=O)Nc1cc(Cl)c(N=Cc2ccc(O)cc2O)cc1Cl	-6.4%	-35.7%	u	56.2µM*	33.4%	-10.3%
Clc1ccc(CCC(Cn2ccnc2)Sc2c(Cl)cccc2Cl)cc1 (stereo unspecified)	25.1µM*	u	14.1	u	-12.6%	-15.5%
CN1C(=O)C(=CN2CCN(C(=O)c3ccco3)CC2)C(=O)N(C)C1=S	-9.0%	5.4%	-17.6	u	48.0%	-20.5%
C[C@]12CCC(=O)C(O)=C1CC[C@@H]1[C@H]3CCC(=O)[C@@]3(C)CC[C@@H]12	x	x	x	-35.0%[2.33 µM]	x	x
CC[C@@H]1[C@@H]2C[C@H]3[C@H]4N(C)c5ccccc5[C@@]45C[C@@H]([C@@H]2[C@@H]5O)N3[C@H]1O	x	x	x	-0.5%[21.5 µM]	x	x
O=C(CCC(=O)Nc1ccccc1Cl)N/N=C/c1ccccc1	-5.9%	4.6%	-6.5	7.6%[59 µM]	41.3%	-8.9%
CN(C)C(=S)SSC(=S)N(C)C	-12.9%	-33.0%	10.3	1.26µM*	22.2%	0.336µM*
CCOC(=O)c1cnc2c(ccc3ccccc32)c1Nc1ccc(N(C)C)cc1	11.2µM*	6.31µM*	x	2.51µM*	10µM*	x
O=C(CN1CCCCC1)c1ccc(OC(F)F)cc1	-20.6%	-28.8%	3.7	u	39.9%	-8.0%
OC(CNC1CCCCCCC1)c1ccccc1 (stereo unspecified)	x	u	x	14.1µM*	x	x
O=c1c2ccccc2nc(/C=C/c2ccc(O)c(O)c2)n1-c1ccccc1	-33.6%	u	-25.9	7.94µM*	-15.0%	44.7%
CCCc1nn(C)c2c1C(c1ccncc1)C(C#N)=C(N)O2 (stereo unspecified)	-24.7%	7.6%	-3.6	u	35.4%	u
COc1ccc(OC)c(C2=NS(=O)(=O)N(C)C(C(=O)N3CCC4(CC3)OCCO4)=C2)c1	u	-21.8%	-5.7	-1.3%	0.0%	29.9µM*
Cc1cccc(N2CCc3c2nc2ccccc2c3N)c1	3.16µM*!	u	-5.4	u	u	-8.3%
